The source made the active and inactive calls. Calls come from the whole dose curve.
molecular target: Tumor susceptibility gene 101 protein (Homo sapiens) (UniProt Q99816); test: qHTS Validation Assay for Iinhibitors of HIV-1 Budding by Blocking the Interaction of PTAP/TSG101 (AID 485342); conditions: TSG101-PTAP binding, fluorescence polarization, 4-point titration; series mostly up to 115 µM
Procedure, shortened: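 Tsg101 binding domain (10 uM final) in pH 7.5 HEPES/NaCl/Tween 20/EDTA/TCEP buffer was mixed with pin-transferred compounds, then FITC-labeled PTAP peptide (50 nM final) was added; after 20 min at r.t., fluorescence polarization was read.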

Chain of Tumor susceptibility gene 101 protein (Homo sapiens) (Q99816 whole entry, looked up, the tested form may be a part): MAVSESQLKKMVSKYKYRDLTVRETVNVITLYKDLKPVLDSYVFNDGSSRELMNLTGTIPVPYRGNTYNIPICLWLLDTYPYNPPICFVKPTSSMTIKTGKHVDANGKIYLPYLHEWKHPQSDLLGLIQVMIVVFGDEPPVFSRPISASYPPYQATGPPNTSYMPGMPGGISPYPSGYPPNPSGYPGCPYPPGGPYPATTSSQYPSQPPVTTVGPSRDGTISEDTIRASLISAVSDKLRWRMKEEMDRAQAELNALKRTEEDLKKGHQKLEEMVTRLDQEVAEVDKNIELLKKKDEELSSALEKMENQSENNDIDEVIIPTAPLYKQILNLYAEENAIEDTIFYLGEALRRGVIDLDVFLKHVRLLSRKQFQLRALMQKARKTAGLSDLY

Row | SMILES | outcome
1 | N[C@@H](Cc1c[nH]c2ccc(O)cc12)C(=O)O | inactive
2 | COc1cc2nc(N3CCN(C(=O)c4ccco4)CC3)nc(N)c2cc1OC | inactive
3 | CN1CCC(=C2c3ccccc3C=Cc3ccccc32)CC1 | inactive
4 | Nc1c2c(nc3ccccc13)CCCC2 | inactive
5 | Fc1ccc([C@@H]2CCNC[C@H]2COc2ccc3c(c2)OCO3)cc1 | inactive
6 | O=C1c2c(O)ccc(O)c2C(=O)c2c(NCCNCCO)ccc(NCCNCCO)c21 | inactive
7 | CCC1(C)CC(=O)NC1=O (configuration not stated) | inactive
8 | CC(C)NCC(O)COc1ccc(CCOCC2CC2)cc1 (configuration not stated) | inactive
9 | CN(C)c1nc(N(C)C)nc(N(C)C)n1 | inactive
10 | NCCS(=O)(=O)O | inactive
11 | CN(C)CCC=C1c2ccccc2C=Cc2ccccc21 | inactive
12 | Cn1c(=O)c2c(ncn2C)n(C)c1=O | inactive
13 | CCC1(c2ccccc2)C(=O)NCNC1=O | inactive
14 | COc1ccc2[nH]cc(CCNC(C)=O)c2c1 | inactive
15 | CCCNCC(O)COc1ccccc1C(=O)CCc1ccccc1 (configuration not stated) | inactive
16 | CN1CCC(=C2c3ccccc3CC(=O)c3sccc32)CC1 | inactive
17 | O=C(c1ccc(F)cc1)C1CCN(CCn2c(=O)[nH]c3ccccc3c2=O)CC1 | inactive
18 | CN1CCN(CCCN2c3ccccc3Sc3ccc(Cl)cc32)CC1 | inactive
19 | CC[N+](CC)(CC)CCOc1cccc(OCC[N+](CC)(CC)CC)c1OCC[N+](CC)(CC)CC | inactive
20 | O=C1N(c2ccccc2)c2ccccc2C1(Cc1ccncc1)Cc1ccncc1 | inactive
21 | NC(=O)OCC(COC(N)=O)c1ccccc1 | inactive
22 | Nc1nc2c(ncn2COC(CO)CO)c(=O)[nH]1 | inactive
